# Hits are enriched below; roughly 21% of the tested compounds scored in any of these assays.
# NS1 inh: qHTS Assay for Inhibitors of Influenza NS1 Protein Function; Potency, µM (series often up to 46.1 µM), inactives show at the top dose activity, positive = more growth; actives 0.4% (n = 270,000); AID 2326, 2010; calls by dose curve; note: potency is the fitted concentration of half-maximal effect; actives are rising curves; nearly all actives have a fitted effect of over 50% in size
#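 Growth recovery, yeast-based: influenza A NS1 expressed in S. cerevisiae causes slow growth, and suppressors are detected by OD600. The parent strain without NS1 is used as positive control.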
# Shiga inhibitor: A qHTS for Small Molecule Inhibitors of Shiga Toxin | actives 9.2% (n = 290,000) | inhibition, % at 38.7 µM | Vero cells, Shiga toxin protein synthesis inhibition reporter; in the data active = inhibition mostly above about 28%, no sharp cut-off; inactive = mostly below about 43%; note: 0% is about no effect
# Pf growth 48h: Primary qHTS for delayed death inhibitors of the malarial parasite plastid, 48 hour incubation; Potency, µM (highest dose often 28.7 µM), for inactives: at the highest dose activity change, negative = inhibition, hits mostly inhibitors; actives 5.9% (n = 310,000); P. falciparum luciferase growth in erythrocytes, 48 h; note: potency is the fitted concentration of half-maximal effect; % is set by controls: 0 for no effect and ±100 for the full control effect
#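 Growth was read as firefly luciferase luminescence after a 48 h, 37 C, 5% CO2 exposure of compounds to reporter-bearing P. falciparum cultures (0.1% parasitemia, 2% hematocrit final) in Albumax-supplemented RPMI 1640.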
# FBPA Giardia inh: qHTS Assay for Inhibitors of Fructose-1,6-bisphosphate Aldolase from Giardia Lamblia. A8B2U2. purified Giardia FBPA. Potency, µM (titrated, usually from 59.6 µM), for the others: at the top dose activity, negative = inhibition, usual class: inhibitors. actives 0.71% (n = 290,000); note: potency is the fitted concentration of half-maximal effect; % is set by controls: 0 for no effect and ±100 for the full control effect; nearly all actives have a fitted effect of over 55% in size
# Target sequence (A8B2U2 whole entry, looked up): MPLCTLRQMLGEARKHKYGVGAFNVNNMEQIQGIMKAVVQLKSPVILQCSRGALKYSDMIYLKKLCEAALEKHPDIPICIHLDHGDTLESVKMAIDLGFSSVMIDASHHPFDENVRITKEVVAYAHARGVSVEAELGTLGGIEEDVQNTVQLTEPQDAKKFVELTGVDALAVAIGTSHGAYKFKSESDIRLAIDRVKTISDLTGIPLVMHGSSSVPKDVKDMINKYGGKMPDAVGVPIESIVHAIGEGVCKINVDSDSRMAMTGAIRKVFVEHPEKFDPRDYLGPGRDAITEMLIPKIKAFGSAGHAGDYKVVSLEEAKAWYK
#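 Giardia FBPA (40 nM reagent) was preincubated 10 min at RT with compound (up to 57.5 uM final), then substrate plus GAPDH/TPI/NAD/arsenate coupling system with diaphorase/resazurin was added; resorufin fluorescence (525/598 nm) was read after 20 min.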
# Pf growth 96h: Primary qHTS for delayed death inhibitors of the malarial parasite plastid, 96 hour incubation | P. falciparum luciferase reporter growth, 96 h | Potency, µM (titrated, usually from 28.7 µM), without a hit: at the highest dose activity change, negative = inhibition, hits mostly inhibitors | actives 6.9% (n = 320,000) | AID 504834, 2011; note: potency is the fitted concentration of half-maximal effect; % is set by controls: 0 for no effect and ±100 for the full control effect
#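 Two parasite generations (96 h, 37 C, 5% CO2) of compound exposure in infected erythrocytes (0.05% parasitemia, 2% hematocrit). Luciferase-reporter P. falciparum; decreased luminescence indicates inhibited growth, aimed at apicoplast-acting delayed death.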
# CHX counter-1: Cycloheximide Counterscreen for Small Molecule Inhibitors of Shiga Toxin; AID 2314, 2010; actives 12% (n = 300,000); max response, %; cell reporter, cycloheximide protein synthesis inhibition counterscreen; in the data active = max response mostly above about 13%, no sharp cut-off; inactive = mostly below about 14%; note: read at 38.3 µM for the half of the compounds with a filed dose; 0% is about no effect
# CHX counter-2: Cycloheximide Counterscreen for Small Molecule Inhibitors of Shiga Toxin (Confirmatory). shares compounds with Shiga inhibitor. Cycloheximide counterscreen, protein synthesis reporter, Shiga toxin assay. Potency, µM (titrated, usually from 38.3 µM), without a hit: top-dose activity (activation), hits mostly activators. actives 3% (n = 510); calls by dose curve; note: potency is the fitted concentration of half-maximal effect; 0% is about no effect
# * hit, by the source's call; ? = inconclusive; . = not tested or not shown; + = active, no number; [ ] = remark or other dose. Unless noted, calls come from the whole dose curve; as a rule, active = well fitted curve in the direction sought with a large enough effect; inconclusive = small, poorly fitted or top-dose-only effect, or another doubt; inactive = no such curve, though single readings can be large; an effect the other way counts as inactive or inconclusive.
SMILES,NS1 inh,Shiga inhibitor,Pf growth 48h,FBPA Giardia inh,Pf growth 96h,CHX counter-1,CHX counter-2
COc1cccc(CNC(=O)c2ccc(C)c(NC3=NC4CS(=O)(=O)CC4S3)c2)c1 (stereo unspecified),-2.8%,11.1*,-12.0%,?,0.9%,-1.2,2.9%
COc1ccc(NC(=O)c2cc(C)on2)cc1OC,-2.4%,27.8*,32.8%,-0.5%,.,-0.7,8.9%
CCCCn1c(N)c(N(CC(C)C)C(=O)c2cc(S(=O)(=O)N3CCOCC3)ccc2Cl)c(=O)[nH]c1=O,.,.,?,.,0.3%,.,.
O=C(CN1C(=O)CC(c2ccccc2)S(=O)(=O)c2ccccc21)N1CCCC1 (stereo unspecified),.,-9.0,-13.4%,0.1%,6.6%,0.5,.
O=c1cc(-c2cccc(F)c2)[nH]c2ccc(Cl)cc12,.,+,.,-3.5%[89.2 µM],.,9.1,-1.7%
CCOC(=O)C1=C(C)NC(=O)NC1c1ccc(OCC(=O)Nc2ccccc2)c(OC)c1 (stereo unspecified),-45.0%,39.4*,?,3.5%,?,7.0,0.0%
Cc1ccc(-c2nc(N/N=C/c3ccccc3[N+](=O)[O-])c3ccccc3n2)cc1,-3.2%,9.1,139.8%,2.2%,88.7%,34.6,.
COc1ccc2[nH]c(-c3ccccc3)cc(=O)c2c1,.,+,.,-15.5%[89.2 µM],.,16.7,?
COCC(=O)N1CCC[C@@]2(CCN(C(=O)Nc3cccc(C#N)c3)C2)C1,.,.,.,1.5%,.,.,.
COc1ccc(/C=C2\SC(=O)N(CC(=O)Nc3ccccc3O)C2=O)cc1OC,4.7%,-6.2,?,-7.2%,4.8%,19.7,.
COC(=O)c1ccccc1NC(=O)CSc1nncn1-c1ccccn1,2.6%,-0.8,22.2%,1.0%,-13.8%,-2.5,.
Cc1ccc(C(CC(=O)NCc2ccco2)c2ccc(OC(C)C)cc2)cc1 (stereo unspecified),-40.3%,41.6*,.,0.2%,.,14.8,5.5%
CCCCS(=O)(=O)N1CCc2nc(-c3ccccc3)c3c(c2C1)CO[C@@H](C)C3,.,.,.,9.1%[12.9 µM],.,.,.
CC(C)CC1=C/C(=C/c2ccc(-c3ccccc3)o2)C(=O)O1,12.3%,40.4*,?,1.2%,?,8.8,0.4%
COc1ccc(NC(=O)CSc2nccn2-c2cccc(OC)c2)cc1,-74.7%,39.8*,6.0%,10.2%,?,0.5,1.9%
O=C(O)CC12CC3CC(C1)CC(n1cncn1)(C3)C2,.,-20.9,3.1%,3.4%,?,-1.2,.
COc1ccc(C2=CC(c3ccc(C)cc3)n3nnnc3N2)cc1 (stereo unspecified),-14.5%,68.9*,?,-18.7%,?,-2.4,3.7%
CCOC(=O)/C(C(=O)Nc1ccc(Br)cc1)=C1/NC(C)(C)Cc2ccccc21,-2.3%,44.7*,?,-4.2%,?,11.0,?
O=C(O)C1CCCCC1C(=O)Nc1ccc(-c2ccccc2)cc1 (stereo unspecified),-1.3%,52.8*,10.4%,15.2%,-15.8%,12.0,-1.2%
C#C[C@]1(OC(C)=O)CC[C@H]2[C@@H]3CCC4=CC(=O)CC[C@@H]4[C@H]3CC[C@@]21C,.,-5.0,.,12.0%,.,6.0,.
COc1cc(C#Cc2ccc3cc(C(C)(C)O)oc(=O)c3c2)cc(OC)c1,.,.,17.9%,.,0.0%,.,.
Nc1ccc(C(=O)O)cc1[N+](=O)[O-],.,-6.1,-3.6%,-1.0%,0.1%,-2.0,.
COc1cc(C(C)=O)ccc1OCCCOc1cccc2cccnc12,-43.5%,48.1*,-7.8%,-4.3%,-9.1%,1.8,?
C=CC[C@@H]1C=C[C@H](O/N=C(\C)CCN2CCc3nc(CC)c(CC)cc3C2)[C@H](CO)O1,.,.,.,-12.5%[12.9 µM],.,.,.
CCN(CC(=O)NC1CCCCCC1)S(=O)(=O)c1ccccc1,0.5%,-1.6,-9.3%,0.0%,.,10.3,.
SMILES,NS1 inh,Shiga inhibitor,Pf growth 48h,FBPA Giardia inh,Pf growth 96h,CHX counter-1,CHX counter-2
Oc1ccc(-c2nccc(-c3ccc(Cl)cc3Cl)n2)cc1,.,22.0,-14.1%,-4.1%,-20.7%,9.1,.
O=C(NC1CCCC1)c1cc(Cl)ccc1[N+](=O)[O-],3.9%,27.5*,13.1%,6.4%,13.4%,13.6,-3.5%
Cn1nc(C(=O)OCC(=O)NC2CCS(=O)(=O)C2)c2ccccc2c1=O (stereo unspecified),.,17.9,35.2%,7.2%,3.3%,2.2,.
CC(NC(=O)Nc1cccc(F)c1)c1ccc2c(c1)OCO2 (stereo unspecified),-3.6%,-3.9,1.5%,-1.6%,?,-1.4,.
Cc1ccc(O)c(NC(=O)C2CCCCC2)c1,-3.2%,34.3*,-0.1%,0.0%,?,8.0,1.3%
CC(=O)Nc1cccc(NC(=O)CSc2nc3ccccc3o2)c1,12.2%,25.1*,19.0%,2.3%,?,6.9,-1.5%
CCn1ccnc1CN(C)C(=O)CCc1nnc(CCCc2ccccc2)o1,-7.3%,20.0,?,-6.2%,-17.2%,10.4,.
CSc1nc2ccc(N3C(=O)C4CCCCC4C3=O)cc2s1 (stereo unspecified),-1.5%,38.3*,48.2%,-2.6%,35.7%,-3.4,?
COc1cc(C2C(S(=O)(=O)c3ccccc3)CON2C)ccc1OCc1ccc(F)cc1 (stereo unspecified),-5.8%,42.7*,-12.1%,0.0%,-4.1%,11.8,4.8%
O=C(/C=C\c1ccco1)Nc1nc(-c2ccc3ccccc3c2)cs1,14.0%,58.1*,-17.6%,-9.2%,-2.2%,20.8,2.7%
O=C(CCn1cnnn1)Nc1ccccc1,.,21.9*,13.6%,2.3%,43.4%,8.8,-3.3%
COc1cc(/C=C/C(=O)O)cc(S(=O)(=O)N2CCc3ccccc3C2)c1OC,10.1%,12.8,1.8%,-9.8%,-3.4%,6.2,.
Cc1nc(-c2ccc(C(=O)O)cc2)cs1,-148.5%,15.3,13.1%,25.7%,13.4%,1.2,.
COc1ccc(N2CCN(S(=O)(=O)c3ccc4c(c3)NC(=O)C(C)S4)CC2)cc1 (stereo unspecified),16.5%,-13.5,6.5%,.,?,-1.2,.
Cc1ccc(Cl)cc1NC(=O)Nn1cnnc1,-3.2%,-12.3,12.6%,5.1%,38.6%,-2.1,.
CC(O)(P(=O)(O)O)P(=O)(O)O,.,-3.4,0.9%,-19.8%,6.1%,-2.0,.
CC(=O)Nc1cccc(C(=O)NNC(=O)c2ccccc2-n2cccc2)c1,.,.,-11.5%,.,22.2%,.,.
COc1nc2ccccc2c(=O)n1-c1ccc(C)cc1,-6.0%,18.8*,-0.9%,-4.1%,-8.2%,-3.2,-1.1%

# Screening results: PubChem, National Center for Advancing Translational Sciences (NCATS)
